# Compound activity deposited in PubChem by University of Kansas High Throughput Screening Laboratory.
# Shown is part of a subset that was picked to be rich in hits.
# mHTT CaM bind = inhibitors of human mutant huntingtin-calmodulin interaction | AID 1671202 | 190,000 tested, 3.6% active | inhibition, % at 15 µM | AlphaScreen His-mHTT/GST-CaM binding, luminescence
# Pf apPOL inh = Pf-apPOL DNA polymerase inhibition. AID 1794808. 210,000 tested, 0.25% active. Recombinant Pf-apPOL, molecular beacon fluorescence, 1.5 h. inhibition, % at 10 µM
# Hits are given with their value; n = inactive; x = not tested or not shown. Cut-off read from the data, not from the text of the source: active = inhibition above about 50%; inactive = the rest.
SMILES,mHTT CaM bind,Pf apPOL inh
O=[N+]([O-])c1ccccc1CN1CCN(c2cccc(Cl)c2)CC1,n,n
CC1CCC2(NC1)OC1CC3C4CC=C5CC(O)CCC5(C)C4CCC3(C)C1C2C (stereo not given),x,n
CC1(C)Cc2c(C#N)c(N3CCNCC3)nc(Cc3ccccc3)c2CO1,n,n
Cc1cc(N2CCN(C)CC2)c2[nH]c3ccccc3c2c1,79.1,n
Cc1nccc2c1[nH]c1ccccc12,x,n
CN1CCN(Cc2ccco2)CC1,n,78.3
CCN(CC)c1ccc(CN2CCN(c3ccccc3)CC2)cc1,50.9,n
CCCN1CCC(N2CCCCCCC2)CC1,n,n
CCOc1ccccc1N1CCN(Cc2ccc(F)c(Br)c2)CC1,67.6,n
Cc1cccc(NC2=NCC(C)S2)n1 (stereo not given),n,x
Brc1ccc(CN2CCN(c3ccccc3)CC2)cc1,n,n
CCc1ccc(C(=O)CCN(C)C)cc1,n,n
Cc1cccc(N2CCN(Cc3ccccc3)CC2)c1C,n,n
COc1ccc(/C=C/[N+](=O)[O-])cc1Br,67.4,n
COc1ccc2c(c1)C1(CCN(S(=O)(=O)c3cc(OC)ccc3OC)C1)C(=O)N2 (stereo not given),n,n
O=c1[nH]c(O)c(C=C2C=Nc3ccc(OCc4ccccc4)cc32)c(=O)[nH]1,76.0,n
COc1cc(OC)c(OC)cc1CNCCc1cccc(Cl)c1,n,n
O=C(Cc1cccs1)N1CCCN(C2CCN(Cc3ccc(F)cc3)C2=O)CC1 (stereo not given),60.0,n
COc1ccc(/C=C/[N+](=O)[O-])cc1,n,n
COc1ccc(OC)c(-n2c(O)c(C=C3C=Nc4ccccc43)c(=O)[nH]c2=O)c1,n,n
CCC(CC)n1[nH]c(=O)c2c1NC(=O)CSC2c1ccc(OC(C)C)cc1 (stereo not given),n,n
CN(Cc1ccccc1)C(=C(Cl)Cl)/C(=C1\NCCN1Cc1ccc(Cl)nc1)[N+](=O)[O-],65.0,n
O=[N+]([O-])c1ccc(N2CCNCC2)cc1NCCO,n,n
CCOc1ccccc1N1CCN(Cc2ccc(Cl)cc2)CC1,n,n
COC(=O)[C@@H]1OC(Br)[C@@H](OC(C)=O)[C@H](OC(C)=O)[C@H]1OC(C)=O (stereo not given in full),n,x
SMILES,mHTT CaM bind,Pf apPOL inh
CN(C)c1ccc(/C=C/[N+](=O)[O-])cc1Br,n,n
CN(C)CCC(=O)c1ccc(Cl)c(Cl)c1,100.2,n
O=[N+]([O-])c1ccc(N2CCNCC2)cc1NCCc1ccccc1,91.3,n
O=c1c2ccccc2nc(/C=C/c2ccc(O)cc2)n1-c1ccccc1[N+](=O)[O-],n,n
O=c1c2ccccc2nc(C[n+]2ccccc2)n1-c1ccccc1C(F)(F)F,n,n
O=C(CN1CCOCC1)Nc1ccc(Cl)cc1C(=O)c1ccccc1,n,74.5
CCC(=O)N1N=C2C3CCN(CC3)C2C1c1cc(OC)c(OC)c(OC)c1 (stereo not given),n,n
CN(C)/C=C/c1c(C=O)c2cc([N+](=O)[O-])ccc2n1Cc1ccccc1,100.3,n
O=C(NCCCc1ccccc1)C(Cl)(Cl)Cl,n,n
Cc1ccccc1CN1CCN(c2ccccc2Cl)CC1,n,n
CN1C(=O)NC(=O)/C(=C/c2cc(Br)c(OCC(=O)O)c(Br)c2)C1=O,n,n
N#Cc1ccc(C(=O)NCC#CCN2CCCC2)cc1,n,n
Cc1ccc(C2c3c(c4ccccc4oc3=O)Oc3c2c(=O)oc2ccccc32)o1,n,n
Cc1ccc(-n2c(C(F)(F)F)nc3ccccc3c2=O)cc1,n,n
COCCN1CCC(N2CCCN(C(=O)Cc3cccc(Cl)c3)CC2)C1=O (stereo not given),n,n
Cc1cc(OC(=O)N(C)C)cc2c1C(=O)C(=Cc1ccncc1)O2,n,n
O=C(CN1C(=O)CN=C(c2ccccc2)c2cc(Cl)ccc21)Nc1ccccc1C(F)(F)F,n,n
COc1cc2c(cc1OC)C(C(=O)N(C)c1ccc(Cl)cc1)C1CCCCN1C2=O (stereo not given),n,n
CNC(=O)C(C1CCCC1)N1CCN(C(=O)Cc2cccs2)CC1 (stereo not given),n,n
O=c1oc2ccccc2c2c1C(c1ccc(O)cc1)c1c(c3ccccc3oc1=O)O2,95.9,69.3
CC12CCC3C(CCC4CCCCC43C)C1CC(=Cc1ccccc1F)C2=O (stereo not given),n,n
CN1CCCc2cc(C(=O)N3CCC4(CC3)OCCO4)sc21,n,n
CCOc1ccccc1N1CCN(Cc2ccc(F)c(F)c2)CC1,n,n
N#C[C@@H]1CCC[C@H]2OC[C@@H](c3ccccc3)N12,n,x
O=c1oc2cc([N+](=O)[O-])c(O)c([N+](=O)[O-])c2s1,68.0,n
SMILES,mHTT CaM bind,Pf apPOL inh
Cc1cccc(N2CCN(Cc3ccc(N(C)C)cc3)CC2)c1C,66.6,n
Cc1ccc(C)c(Cn2nnc(C(=O)O)c2C)c1,n,n
COc1ccc(-n2c(C)nc3cc(C(=O)N4CCC5(CC4)OCCO5)ccc32)cc1,n,n
CC1OC(OC2CCC3(C=O)C4CCC5(C)C(C6=CC(=O)OC6)CCC5(O)C4CCC3(O)C2)C(O)C(O)C1O (stereo not given),x,n
COc1cccc(CN2CCN(c3ccc(F)cc3)CC2)c1OC,n,57.9
COc1cccc(CN2CCN(c3ccc(Cl)cc3)CC2)c1OC,n,n
CN1CCN(Cc2ccc(Cl)nc2)/C1=C(/C(Cl)=C(Cl)Cl)[N+](=O)[O-],n,n
Cc1nc2cc(C(=O)N3CCC4(CC3)OCCO4)ccc2n1-c1ccc(Br)cc1,57.0,n
COc1cc(CNCCc2cccc(Cl)c2)c([N+](=O)[O-])cc1OC,57.3,n
NCCc1csc2c1CCCC2,65.5,x
CN1CCN(Cc2ccc[nH]2)CC1,n,n
CCC(=O)Nc1ccc(Cl)cc1C(=O)c1ccccc1,n,n
O=Cc1cn(Cc2ccc([N+](=O)[O-])cc2)c2ccccc12,n,n
COc1ccc(/C=C/[N+](=O)[O-])cc1I,71.9,n
N#Cc1c(Cl)c(Cl)nc(N2CCCNCC2)c1Cl,100.0,n
